# Laboratory results reported in PubChem BioAssay AID2148 (The Scripps Research Institute Molecular Screening Center, 2009).
# The whole screen tested about 2,400 compounds, of which about 1,500 (62%) were called active. No stated cut-off is given here; in the data, active means inhibition above about 22%; inactive means the rest. So high a share suggests a set chosen from earlier hits. Many of the other results were omitted from the sample, so actives are more common in it than they were.
# Target: Melanin-concentrating hormone receptor 1 (Homo sapiens) (UniProt Q99705)
# Experiment: MCHR1 antagonists in cells, counter-screen for GPR7 antagonist project, cell-based, fluorescence, human (AID 2148);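 further: 0% = vehicle with agonist and 100% = vehicle without agonist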
# Conditions: MCHR1-expressing cells, fluorescence antagonist assay; at 4.4 µM; stronger effect = higher value
row,SMILES,inhibition
1,CCOC(=O)C1(Cc2ccc(Cl)cc2)CCN(C(C)CCn2cccn2)CC1 (stereo not drawn),26% (active)
2,COc1ccc(Br)cc1CNCCc1cccc(Cl)c1,44.1% (active)
3,CCOc1ccc(-c2cc(C)[n+](CCN(CC)CC)c(-c3ccc(OCC)cc3)c2)cc1,46.5% (active)
